Results from the supplement of paper PMC6522484.
± gives the standard deviation of the averaged measurements.

tested on: DLD1; test: cell viability (CellTiter-Glo) relative to plate median (fraction of plate median); higher = more viable cells; settings: 5 µM; treatment time 24 h; reporter: 7TFP
Outline: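 Library compounds were added at a final concentration of 5 µM for 24 h to colorectal cancer cells stably transduced with a lentiviral TCF/Wnt firefly luciferase reporter. Reported values are firefly luciferase or CellTiterGlo luminescence, normalised per well to the plate median. Each value averages two independent replicates.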

| Structure (SMILES) | cell viability |
| --- | --- |
| Cc1cc(O)c2c(c1)C(=O)c1cccc(O)c1C2=O | 0.921 ± 0.04 |
| COC(=O)C[C@H]1C(C)(C)C(=O)[C@@H]2CC3=C4CC(=O)O[C@@H](c5ccoc5)[C@]4(C)CC[C@@H]3[C@@]1(C)C2=O | 1.01 ± 0.016 |
| CC[C@@]1(O)C(=O)OCc2c1cc1n(c2=O)Cc2cc3cc(O)ccc3nc2-1 | 1.05 ± 0.071 |
| C#C[C@]1(OC(C)=O)CC[C@H]2[C@@H]3CCC4=CC(=O)CC[C@@H]4[C@H]3CC[C@@]21C | 0.87 ± 0.018 |
| CCN(CC)CCOCCOC(=O)C1(c2ccccc2)CCCC1 | 1.03 ± 0.13 |
| C=C1C(=O)C[C@@H]2[C@@H]3CC[C@@H](C(=O)O)[C@@]12CC3(C)C [Terrecyclic Acid A] | 0.873 ± 0.051 |
| C=CCCCCCCCCC(=O)O | 1.03 ± 0.072 |
| CC1CCc2cc(F)cc3c(=O)c(C(=O)O)cn1c23 (stereo not given) | 1.05 ± 0.071 |
| Cc1cc(=O)oc2c(O)c(O)ccc12 | 0.961 ± 0.17 |
| CNCC[C@H](Oc1cccc2ccccc12)c1cccs1 | 1.03 ± 0.067 |
| COc1ccc(C2CC(=O)c3ccc(OC)cc3O2)cc1 (stereo not given) | 0.994 ± 0.11 |
| Cc1cc(C)cc(OCC2CNC(=O)O2)c1 (stereo not given) | 0.964 ± 0.013 |
| FC(F)(F)C(Cl)Br (stereo not given) | 0.964 ± 0.035 |
| CC[C@H]1OC(=O)[C@H](C)[C@@H](O[C@H]2C[C@@](C)(OC)[C@@H](O)[C@H](C)O2)[C@H](C)[C@@H](O[C@@H]2O[C@H](C)C[C@H](N(C)C)[C@H]2O)[C@](C)(O)C[C@@H](C)CN(C)[C@H](C)[C@@H](O)[C@]1(C)O | 1.065 ± 0.0071 |
| O=C(O)C1=C(CSc2nnnn2CS(=O)(=O)O)CS[C@@H]2[C@H](NC(=O)[C@H](O)c3ccccc3)C(=O)N12 | 0.951 ± 0.025 |
| CC(C)[C@H](N)C(=O)OCCOCn1cnc2c(=O)nc(N)[nH]c21 | 1.01 ± 0.028 |
| COc1cc2c(=O)c(-c3ccc4c(c3)OCO4)coc2c(OC)c1OC | 1.05 ± 0.05 |
| COc1c2ccoc2nc2c(OC)c(OCC(O)C(C)(C)O)ccc12 (stereo not given) | 1.02 ± 0.038 |
| CC1=C(/C=C/C(C)=C/C=C/C(C)=C/C=C/C=C(C)/C=C/C=C(C)/C=C/C(=O)[C@]2(C)C[C@@H](O)CC2(C)C)C(C)(C)C[C@H](O)C1 | 0.98 ± 0.057 |
| O=c1cc(-c2ccccc2)oc2cc(O)c(O)c(O)c12 | 1.08 ± 0.021 |

| Structure (SMILES) | cell viability |
| --- | --- |
| CCOc1nc2cccc(C(=O)OC(C)OC(=O)OC3CCCCC3)c2n1Cc1ccc(-c2ccccc2-c2nn[nH]n2)cc1 (stereo not given) | 0.864 ± 0.052 |
| O=c1cc(-c2ccccc2)oc2c(O)c(O)ccc12 | 1.11 ± 0.11 |
| COC(=O)c1c(OC)cc2c(c1C)Oc1c(Cl)c(OC(C)=O)c(Cl)c(C)c1C(=O)O2 | 0.935 ± 0.028 |
| CC(C(=O)O)c1ccc2c(c1)[nH]c1ccc(Cl)cc12 (stereo not given) | 1.02 ± 0.063 |
| C#CCCCCCCCCCCCC(O)CC(O)COC(C)=O (stereo not given) | 1.02 ± 0.021 |
| COc1cc(/C=C/C(=O)O)ccc1O [Ferulic acid (Biofocus)] | 0.923 ± 0.17 |
| Cc1ccc(-c2cc(C(F)(F)F)nn2-c2ccc(S(N)(=O)=O)cc2)cc1 | 0.972 ± 0.097 |
| C/C1=C\CC(C)(C)/C=C/CC2(C)OC2CC1 (stereo not given) | 1.04 ± 0.035 |
| CN(C)CCN(Cc1ccccc1)c1ccccn1 | 0.9435 ± 0.0078 |
| CC1(C)S[C@@H]2[C@H](NC(=O)[C@H](N)c3ccccc3)C(=O)N2[C@H]1C(=O)O | 0.963 ± 0.0099 |
| C=CC(C)(O)CCC1C(=C)CC(O)C2C(C)(C)CCCC12C (stereo not given) | 0.995 ± 0.0071 |
| CN1CCN(CC/C=C2/c3ccccc3Sc3ccc(S(=O)(=O)N(C)C)cc32)CC1 | 1.07 ± 0.078 |
| CCCCCC/C=C\CCCCCCCc1cccc(O)c1C(=O)O | 1.05 ± 0.14 |
| O=c1c(-c2cc(O)c(O)c(O)c2)coc2cc(O)c(O)c(O)c12 | 1.005 ± 0.0071 |
| CC(COc1ccccc1)NC(C)C(O)c1ccc(O)cc1 (stereo not given) | 1.03 ± 0.096 |
| N=C(N)N/N=C/c1c(Cl)cccc1Cl | 0.976 ± 0.028 |
| CCN1CCN(c2cc3c(cc2F)c(=O)c(C(=O)O)cn3C2CC2)CC1 | 1.01 ± 0.05 |
| OC(Cn1cncn1)(Cn1cncn1)c1ccc(F)cc1F | 0.889 ± 0.033 |
| C[C@]12C=CC(=O)C=C1CC[C@@H]1[C@@H]2[C@@H](O)C[C@@]2(C)[C@H]1CC[C@]2(O)C(=O)COC(=O)CCC(=O)O | 1.02 ± 0.028 |
| CC(C)NNC(=O)c1ccncc1 | 1.02 ± 0.029 |
